Laboratory results reported in PubChem BioAssay (NCATS).
Records with an inconclusive call do not appear. A call without a number means that no potency is given here. Active and inactive are the calls of the source. The call rests on the fitted dose curve; in most records, active means well fitted inhibition curve with a large enough effect; inconclusive means small, poorly fitted or top-dose-only effect; inactive means no such curve, though single readings can be large or run the other way.

assay: qHTS Screen of the MIPE 4.0 Collection Against Ewings Sarcoma (RDES) (AID 1259252); settings: RD-ES Ewing sarcoma viability, CellTiter-Glo, 48 h; series mostly up to 45.8 µM; further: nearly all actives have a fitted effect of over 35% in size
Description: There is a large unmet medical need for treatments for Ewing sarcoma, a pediatric sarcoma. We sought to identify compounds that inhibited Ewing sarcoma cells in vitro with the goal to then test promising drugs in two drug combinations in vitro to look for synergistic drug combinations. Promising combinations would then proceed to additional validation, including in vivo testing.
Using the NCATS developed oncology compound library called the Mechanism of Interrogation Plate (MIPE), four Ewing sarcoma cell lines were evaluated (TC32, TC71, RDES, EW8). Compounds, in a 12-point titration series, were incubated with cells for 48 hours and the read out was cell viability (CellTiter-Glo from Promega). These initial experiments were used to select appropriate concentrations of each single agent for subsequent two-drug matrix combinations such that the concentrations in the matrices would span both activity and non-activity.
Cells, in the log phase of growth, were seeded in 5 uL of RPMI plus 5% FBS, […] L-glutamine, 100 U/ml penicillin and 100 ug/ml streptomycin into 1536-well solid-bottom white tissue culture treated Greiner Bio One Plates (789173-F) using a MultiDrop Combi (Thermofisher Scientific) dispenser and a small sterile cassette. One column was media alone to be used as a :"no cells" control. The plates were then covered with sterilized stainless steel gasketed lids from Kalypsys. After allowing cells to attach for 4 hours, 23 nL of test compound or control (negative control DMSO and positive control 9.2 uM Bortezomib-final) were added from a 1536-well polypropylene compound source plate to each well using a 1536 head pin tool from Kalypsys. Cells were then incubated for 48 hours at 37C, 95% relative humidity and 5% CO2. After 48 hours, plates were removed from the incubator and 3 uL of CellTiter-Glo (Promega) was added using an Aurora Flying Reagent Dispenser Bioraptor. Plates were incubated at room temperature for 10 minutes prior to reading the luminescence on the Viewlux (PerkinElmer). The relative luciferase units are used to calculate the percent activity using the activity of DMSO in the cells and no cells columns for normalization of no inhibition and full inhibition respectively.
Potency means the concentration at half of the fitted maximal effect.

Structure (SMILES)	Potency
COCC1(CO)C(=O)C2CCN1CC2 (stereo not given)	2090 nM (active)
CC(C)N[C@@H]1CCn2c(=O)[nH]c3cccc(c32)[C@@H]1O	1180 nM (active)
CCNC(=O)C[C@@H]1N=C(c2ccc(Cl)cc2)c2cc(OC)ccc2-n2c(C)nnc21	3320 nM (active)
CC(C)(C)[C@]1(O)C[C@@H]2OC(=O)C[C@@]23C(=O)O[C@@H]2OC(=O)[C@H](O)C213 (stereo not given in full)	inactive
CCCC[N+]1(C)[C@H]2CC(OC(=O)[C@H](CO)c3ccccc3)C[C@H]1[C@H]1O[C@H]12 (stereo not given in full)	inactive
CC=C(C)C(=O)O[C@H]1C(C)=C2[C@@H]3OC(=O)[C@@](C)(O)[C@@]3(O)[C@@H](OC(=O)CCC)C[C@](C)(OC(C)=O)[C@@H]2[C@@H]1OC(=O)CCCCCCC	148 nM (active)
CCN1CCN(C(=O)Cc2ccc(Nc3ncc(F)c(Nc4ccc(C(=O)Nc5ccccc5Cl)cc4)n3)cc2)CC1	8330 nM (active)
CC=C(C)C(=O)N[C@@H](c1ccccc1)[C@@H](O)C(=O)O[C@H]1C[C@@]2(O)[C@@H](OC(=O)c3ccccc3)[C@@H]3[C@]4(OC(C)=O)CO[C@@H]4C[C@H](O)[C@@]3(C)C(=O)[C@H](OC(C)=O)C(=C1C)C2(C)C	inactive
CC1=NN=C(c2ccc(N)cc2)c2cc3c(cc2C1)OCO3	inactive
CCC(=O)OC1CCC2C3CCC4=CC(=O)CC[C@@]4(C)C3CC[C@]12C (stereo not given in full)	inactive
COc1cc([C@@H]2c3cc4c(cc3[C@@H](O)C3COC(=O)C32)OCO4)cc(OC)c1O (stereo not given in full)	23.5 nM (active)
C[C@]12Cc3cn[nH]c3C[C@@H]1CC[C@@H]1[C@H]2CC[C@@]2(C)[C@H]1CC[C@]2(C)O	2960 nM (active)
C[C@@]12OC(=O)[C@]1([C@@H](O)[C@@H]1C=CCCC1)NC(=O)[C@H]2CCCl	37.2 nM (active)
NC1=NC(=O)N2CC12 (stereo not given)	inactive
C=C[C@@H]1CN2CCC1C[C@H]2[C@H](O)c1ccnc2ccccc12 (stereo not given in full)	23500 nM (active)
CC(=Cc1csc(C)n1)[C@@H]1C[C@H]2O[C@@H]2CCC[C@H](C)[C@@H](O)[C@@H](C)C(=O)C(C)(C)[C@@H](O)CC(=O)O1	inactive
CC(C)(O)C(=O)Nc1ccc([N+](=O)[O-])c(C(F)(F)F)c1	14800 nM (active)
COc1ccc(N(C(=O)Oc2c(C)cccc2C)c2ccnc(Nc3ccc(N4CCN(C)CC4)cc3)n2)c(OC)c1	1870 nM (active)
Clc1ccccc1C(c1ccccc1)(c1ccccc1)n1cccn1	1050 nM (active)
CCN(CC)C(=O)c1ccc(C2=CC3(CCNCC3)Oc3cccc(O)c32)cc1	inactive

Structure (SMILES)	Potency
COC1=C[C@@H]2[C@@H]3Cc4ccc(OC)c(O)c4[C@]2(CCN3C)CC1=O	4690 nM (active)
COC1=CC(C)=C[C@@H](C)[C@@H](O)[C@@H](C)CC(C)=CC=C[C@H](OC)[C@H]([C@@H](C)[C@@H](O)[C@H](C)[C@@]2(O)C[C@@H](O)[C@H](C)[C@@H](C(C)C)O2)OC1=O	5.9 nM (active)
N#C[C@H](O[C@@H]1O[C@H](CO[C@@H]2O[C@H](CO)[C@H](O)[C@H](O)[C@H]2O)[C@H](O)[C@H](O)[C@H]1O)c1ccccc1	23500 nM (active)
CC[C@@H]1[C@@H](C)O[C@@](O)([C@@H](C)[C@H](O)[C@H](C)[C@H]2OC(=O)C=CC=C[C@@H](C)[C@@H]([C@@H](C)[C@@H](O)[C@H](C)[C@@]3(O)C[C@H](O[C@H]4C[C@H](O)[C@H](O)[C@H](C)O4)[C@H](CC)[C@@H](C)O3)OC(=O)C=CC=C[C@@H]2C)C[C@H]1O[C@H]1C[C@H](O)[C@H](O)[C@H](C)O1	662 nM (active)
C1=C2CCCN[C@H]2[C@@H]2C[C@H]1[C@@H]1CCCCN1C2	inactive
O=C(N[C@H]1CN2CCC1CC2)c1ccc(Cl)cc1	8330 nM (active)
CSCC[C@@H](NC(=O)[C@@H](Cc1ccccc1)NC(=O)CNC(=O)CNC(=O)[C@@H](N)Cc1ccc(O)cc1)C(=O)O	inactive
CC(C)[C@]12O[C@@H]1[C@@H]1O[C@]13[C@]1(O[C@H]1C[C@@H]1C4=C(CC[C@@]13C)C(=O)OC4)[C@H]2O	inactive
CO[C@H]1CCC(O[C@H]2C[C@H]([C@]3(C)CC[C@]4(C[C@H](O)[C@@H](C)[C@@H]([C@@H](C)C=C(C)C(=O)[C@H](C)C[C@H](C)C(=O)O)O4)O3)O[C@]3(O[C@@H]([C@H]4O[C@@](O)(CO)[C@H](C)C[C@H]4C)C[C@H]3C)[C@H]2C)O[C@H]1C (stereo not given in full)	418 nM (active)
c1ccc2c(CN3CCNCC3)cccc2c1	inactive
C[C@]12CC[C@H]3[C@@H](CCC4=CC(=O)CC[C@@]43C)[C@H]1CC[C@H]2OC(=O)CCC1CCCC1	inactive
C[C@H]([C@H](O)CCC(C)(C)O)[C@H]1CC[C@@]2(O)C3=CC(=O)[C@@H]4C[C@@H](O)[C@@H](O)C[C@]4(C)[C@@H]3CC[C@]12C	inactive
CC(=Cc1csc(C)n1)[C@@H]1C[C@H]2O[C@]2(C)CCC[C@H](C)[C@@H](O)[C@@H](C)C(=O)C(C)(C)[C@@H](O)CC(=O)O1	inactive
O=C1CCC[C@@H]2[C@H]3CCCN4CCC[C@@H](CN12)[C@@H]34	inactive
COc1cccc2c1[C@]13CCN(CC4CC4)[C@H](C2)[C@]1(OC)CCC(=O)C3	inactive
COc1cc2cc(c1Cl)N(C)C(=O)C[C@H](OC(=O)C(C)C)[C@]1(C)O[C@H]1[C@H](C)[C@@H]1C[C@@](O)(NC(=O)O1)[C@H](OC)C=CC=C(C)C2	inactive
C[C@@H]1[C@H](O)[C@@H](C)C=CC=CCCC=CC=CC=CC=C[C@H](O[C@H]2O[C@@H](C)[C@H](O)[C@@H](N)[C@@H]2O)CC2O[C@](O)(C[C@@H](O)[C@H](O)CC[C@@H](O)C[C@@H](O)C[C@@H](O)CC(=O)O[C@H]1C)C[C@H](O)[C@H]2C(=O)O	inactive
C[C@]12CC[C@H]3[C@@H](CCC4=CC(=O)CC[C@@]43C)[C@H]1CC[C@H]2O	inactive
CC(=O)OCC1=C(C(=O)O)N2C(=O)[C@@H](N)[C@@H]2SC1	inactive
CC[C@@]1(O)C(=O)OCc2c1cc1n(c2=O)Cc2cc3ccccc3nc2-1	13.2 nM (active)
